Screens as filed in PubChem BioAssay.
NIH3T3 tox: Cytotoxic Profiling in NIH 3T3 Cell Line of Diverse Libraries Using Quantitative High-Throughput Screening | NIH 3T3 viability, CellTiter-Glo ATP luminescence, 48-72 h | AID 1345082, 2018 | actives 4.3% (n = 94,000) | Potency, µM (series often up to 96.7 µM), usual class: inhibitors; also: nearly all actives have a fitted effect of over 55% in size
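Luminescent ATP readout (CellTiter-Glo, 10 min RT) after 48 or 72 hr compound exposure of NIH 3T3 cells seeded at 400 cells/well in 1536-well format; quantitative HTS.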
NPR1 antag: Natriuretic polypeptide receptor (hNpr1) antagonism - Primary qHTS; HEK293 hNpr1 GloSensor cGMP, ANP-stimulated luminescence; Atrial natriuretic peptide receptor 1 (Homo sapiens), P16066; Potency, µM (series often up to 46.3 µM), hits mostly inhibitors; actives 1.6% (n = 76,000); calls by dose curve; also: nearly all actives have a fitted effect of over 60% in size
Target sequence (P16066 whole entry, looked up): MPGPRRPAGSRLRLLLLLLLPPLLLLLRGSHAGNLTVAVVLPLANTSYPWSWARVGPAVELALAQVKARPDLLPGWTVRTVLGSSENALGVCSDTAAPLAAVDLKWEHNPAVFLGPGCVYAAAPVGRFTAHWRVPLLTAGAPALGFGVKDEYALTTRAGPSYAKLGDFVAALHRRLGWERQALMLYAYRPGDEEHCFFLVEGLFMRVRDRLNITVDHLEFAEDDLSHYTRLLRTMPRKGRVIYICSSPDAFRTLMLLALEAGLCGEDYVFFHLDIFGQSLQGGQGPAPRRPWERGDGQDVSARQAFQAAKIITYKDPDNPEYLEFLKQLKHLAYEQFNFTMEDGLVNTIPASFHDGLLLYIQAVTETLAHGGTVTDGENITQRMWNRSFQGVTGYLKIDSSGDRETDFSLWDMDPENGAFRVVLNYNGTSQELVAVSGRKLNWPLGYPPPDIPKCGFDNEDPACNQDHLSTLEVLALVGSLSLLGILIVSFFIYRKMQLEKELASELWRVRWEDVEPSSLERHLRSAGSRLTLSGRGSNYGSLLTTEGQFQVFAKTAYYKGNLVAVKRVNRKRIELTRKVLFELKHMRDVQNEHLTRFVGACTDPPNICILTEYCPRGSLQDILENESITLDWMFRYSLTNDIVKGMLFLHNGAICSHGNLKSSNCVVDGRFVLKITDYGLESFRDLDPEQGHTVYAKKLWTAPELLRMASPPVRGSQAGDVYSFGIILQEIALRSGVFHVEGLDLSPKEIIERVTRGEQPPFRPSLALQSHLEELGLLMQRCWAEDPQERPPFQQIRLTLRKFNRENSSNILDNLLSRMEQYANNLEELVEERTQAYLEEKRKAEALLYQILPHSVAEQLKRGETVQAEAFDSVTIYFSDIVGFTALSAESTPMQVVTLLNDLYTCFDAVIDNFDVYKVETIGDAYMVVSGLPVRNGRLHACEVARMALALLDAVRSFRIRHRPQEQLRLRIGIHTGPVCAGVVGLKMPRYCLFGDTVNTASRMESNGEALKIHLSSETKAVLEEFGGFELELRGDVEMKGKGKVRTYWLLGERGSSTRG
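HEK293 cells stably expressing human Npr1 and cGMP GloSensor pGS-40F, loaded 2 h with 2% GloSensor reagent, given compound 30 min at room temperature. Luminescence read before and 20 min after 0.1 nM hNppA.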
HEK cytotox: Cytotoxic Profiling in HEK 293 Cell Line of Diverse Libraries Using Quantitative High-Throughput Screening | HEK 293 viability, ATP luminescence (CellTiter-Glo), 48-72 h | Potency, µM (series often up to 115 µM), hits mostly inhibitors | actives 6.6% (n = 94,000); also: nearly all actives have a fitted effect of over 60% in size
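Read-out: CellTiter-Glo ATP luminescence. Cells: HEK 293, 250 cells/well. Exposure: 48 or 72 hr, 37 degree Celsius.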
FLuc inh: Firefly luciferase inhibition profiling of diverse chemical library using quantitative high-throughput screening | purified P. pyralis luciferase, luminescence, biochemical | actives 2.5% (n = 76,000) | Potency, µM (series often up to 115 µM), hits mostly inhibitors | Luciferin 4-monooxygenase (Photinus pyralis), P08659 | AID 1347043, 2019; also: nearly all actives have a fitted effect of over 65% in size
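Luminescence read by CCD imager after adding enzyme (10nM final) to wells holding compound, titrated in qHTS. Substrates 10uM each D-luciferin and ATP; buffer 50mM Tris acetate pH 7.5, 10mM Mg acetate, Tween-20, BSA.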
Numbers stand for hits; 0 = inactive; ? = inconclusive; - = not tested or not shown; ! = not active in a repeat. Only some compounds are listed: those with a hit (about 11% of all), similar ones and a draw of the others. Unless noted, calls follow the shape of the dose curve; as a rule, active = well fitted curve in the direction sought with a large enough effect; inconclusive = small, poorly fitted or top-dose-only effect, or another doubt; inactive = no such curve, though single readings can be large; an effect the other way counts as inactive or inconclusive.

SMILES	NIH3T3 tox	NPR1 antag	HEK cytotox	FLuc inh
O=C(c1cccnc1)N1CCC2(CC1)CC(CCOc1ccncc1)CCO2 (centres undefined)	0	-	?	-
O=C1NC2(CCN(CC3CCCCC3)CC2)COc2ccccc21	79µM	0	35µM	0
CN(C)C(=O)c1cccc(-c2cc(F)c3nc(N)sc3c2)c1	?	0	?	?
O=S(=O)(c1ccc(F)cc1)N1CCOC[C@H](Oc2ccc(C(F)(F)F)cn2)C1	?	?	?	0
Cn1cc(-c2cccc(C(F)(F)F)c2)c2nc(CNc3ccccc3)cn2c1=O	25µM	0	50µM	0
O=C(Cc1ccccc1F)N1CCC(OCCOc2ccc(F)cc2)CC1	0	-	?	-
O=C(c1nc(-c2ccccc2)c2ccccn12)N1CCN(c2ncccn2)CC1	0	0	79µM	0
O=C(Cc1ccsc1)N1CCC2(CC1)CC(N(Cc1ccc(F)cc1)C1CC1)CCO2 (centres undefined)	?	0	?	0
COc1ccc(NC(=O)Cn2c(N3CCc4ccccc4C3)nc(C)cc2=O)cc1OC	?	0	?	0
CC1(C(=O)N2CCN(c3ccccn3)CC2)CCc2cnc(NCc3ccccc3)nc21 (centres undefined)	?	0	100µM	0
COc1cccc(-c2cccc(C(=O)N3CCCC3C(=O)N3CCCC(C)C3)c2)c1 (centres undefined)	0	-	?	-
Clc1ccccc1CNC[C@H]1Cn2cc(-c3ccccc3)nc2CO1	?	0	100µM	56µM
CCOc1cccc(NC(=O)c2cc(-c3ccc(C(F)(F)F)cc3)nc3c2cnn3C)c1	?	-	0	-
Cc1ncc2n1C(=O)N(C1CCN(Cc3ccc(C(F)(F)F)cc3)CC1)C2	?	?	35.5µM!	0
O=C(NCC1Cn2cccc2CN1Cc1ccccc1)c1ccccn1 (centres undefined)	0	-	0	-
COc1ccc(C(=O)NCc2nnc3ccc(-c4ccc(Cl)cc4)nn23)cc1F	?	0	?	0
Cc1ccc(-c2cc3c(=O)n(CCNC(=O)c4ccccc4F)ccn3n2)cc1C	0	0	?	2µM
Cc1cc2cc(-c3c(C)noc3C)nc(Nc3ccc(F)cc3)c2o1	?	0	?	0
O=C(CN1C(=O)C2(CCCCC2)C1c1ccccc1)NC1CCCC1 (centres undefined)	0	-	0	-
Cc1cc(Br)ccc1NC(=O)C[C@H]1NC(=O)c2ccccc2NC1=O	20µM	0	?	0
O=C(NCc1ccccn1)c1cn2cc(-c3ccccc3)sc2n1	?	-	50µM	-
Cc1noc(C)c1-c1cc(-c2ccc3c(c2)C(=O)NC3)cn2cncc12	13µM	0	0	0
Cc1nn(-c2ccc(C(F)(F)F)cc2)c(C)c1[C@@H]1C=C[C@@H](NC(=O)CCC(=O)O)C1	?	0	?	?
NCc1ccc(-c2cc(C(F)(F)F)ccc2Cl)cc1	25µM	-	28µM	-
CSc1ccc(-c2cccc(C(=O)NCC(=O)NCC(C)C)c2)cc1	0	-	0	-
SMILES	NIH3T3 tox	NPR1 antag	HEK cytotox	FLuc inh
COCCNc1ncc(-c2cccc(F)c2)c2c1OCC2	?	0	?	79µM
COc1ccc(Cl)cc1C(=O)NC1CCN(c2cc(C(F)(F)F)nc(C)n2)CC1	?	?	?	0
O=C(CNC(=O)c1ccc(-c2cnc3ccccc3c2)cc1)NCc1ccc2c(c1)OCO2	0	-	50µM	-
O=C1CCN(CC(O)Cc2ccccc2)c2cc3c(cc2CN1Cc1ccccc1)OCO3 (centres undefined)	?	-	39.8µM	-
O=C(c1cc2n(n1)CC(c1ccc(Cl)cc1)OC2)N1CCN(c2ccccc2)CC1 (centres undefined)	?	20µM	?	0
C#CCNC(=O)c1nc2sccn2c1-c1cccc(OC)c1	0	-	0	-
O=C(Cc1ccc(C(F)(F)F)cc1)NC1CCN(Cc2ccc(-c3ccsc3)cc2)C1 (centres undefined)	?	-	35µM	-
Cn1cccc1CN1CCC(N2CC(OCC3CC3)C23CCCCC3)CC1 (centres undefined)	?	0	?	0
